Bioassay records (PubChem)
Only some compounds are listed: those with a hit (about 8.3% of all), similar ones and a draw of the others.
Giardia FBPA inh: qHTS Assay for Inhibitors of Fructose-1,6-bisphosphate Aldolase from Giardia Lamblia | A8B2U2 | purified Giardia FBPA | Potency, µM (highest dose often 59.6 µM), for inactives: at the highest dose activity, negative = inhibition, actives largely listed as inhibitors | 290,000 tested, 0.71% active; also: potency is read from the fitted curve at half-maximal effect; nearly all actives have a fitted effect of over 55% in size
Target sequence (A8B2U2 whole entry, looked up): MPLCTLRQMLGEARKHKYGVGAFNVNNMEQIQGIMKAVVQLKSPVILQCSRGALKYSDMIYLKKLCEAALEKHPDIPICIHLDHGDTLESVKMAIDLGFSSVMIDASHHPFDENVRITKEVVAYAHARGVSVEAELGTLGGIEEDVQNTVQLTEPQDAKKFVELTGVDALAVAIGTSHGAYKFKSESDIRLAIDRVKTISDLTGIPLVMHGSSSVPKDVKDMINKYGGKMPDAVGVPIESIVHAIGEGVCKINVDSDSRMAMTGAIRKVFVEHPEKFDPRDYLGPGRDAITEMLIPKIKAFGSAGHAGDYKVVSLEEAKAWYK
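40 nM FBPA preincubated 10 min at RT with compound (up to 57.5 uM final), then substrate plus GAPDH/TPI/NAD/arsenate coupling and diaphorase/resazurin added. Fluorescence read after 20 min at RT, 525/598 nm.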
HCV inhibitor: qHTS Assay for Inhibitors of Hepatitis C Virus (HCV) | Huh7.5.1 HCVcc-Cre infection, luciferase reporter, 44 h | Potency, µM (series often up to 41.8 µM), without a hit: at the highest dose activity change, negative = inhibition, usual class: inhibitors | 340,000 tested, 3.4% active; also: potency is read from the fitted curve at half-maximal effect
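After 44 h co-culture of compound, cells and HCVcc-Cre (~0.5 moi), substrate is added for 15 min at room temperature and luciferase measured over 15 sec. Cells were seeded at 1,000/well and pre-cultured 4 h.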
MARV entry inh: qHTS for inhibitors of binding or entry into cells for Marburg Virus; 300,000 tested, 1.8% active; Marburg virus pseudotyped entry inhibition, cell reporter; Potency, µM (doses to about 37.8 µM), without a hit: at the top dose activity change, negative = inhibition, usual class: inhibitors; calls by dose curve; tested in HEK293 cells; also: potency is read from the fitted curve at half-maximal effect
HCMV antiviral: qHTS Assay for inhibitors of the human cytomegalovirus (HCMV); HFF cells, HCMV-luciferase reporter, 72 h; stronger effect = lower value; activity change, negative = inhibition, % at 57.5 µM; AID 1259415, 2018; 410,000 tested, 4.5% active; in the data active = activity change below about -60%; inconclusive = no clear call, values can overlap the other calls; inactive = above about -39%
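After 16 h attachment at 37C, HFF cells received test compound and HCMV-luciferase (1 PFU/cell); reporter luminescence read 72 h later, data normalized against buffer-only and known inhibitor Salinomycin.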
LASV entry inh: qHTS for Inhibitors of binding or entry into cells for Lassa Virus; Lassa virus pseudotype entry inhibition, cell reporter; Potency, µM (doses to about 37.9 µM), for inactives: top-dose activity change, negative = inhibition, usual class: inhibitors; 300,000 tested, 1.2% active; AID 540256, 2011; calls by dose curve; tested in HEK293 cells; also: potency is read from the fitted curve at half-maximal effect; nearly all actives have a fitted effect of over 50% in size
FMDV antiviral: High Throughput Screening for Foot and Mouth Disease Virus Antivirals; 410,000 tested, 1.2% active; Potency, µM (highest dose often 57.9 µM), without a hit: at the top dose activity change, negative = inhibition, most hits filed as inhibitors; AID 1159524, 2015; FMDV antiviral cell-based qHTS; calls by dose curve; tested in HEK293T cells; also: read-out not given here; potency is read from the fitted curve at half-maximal effect; nearly all actives have a fitted effect of over 45% in size
Active calls of the source: *; ? = inconclusive; / = not tested or not shown; [ ] = dose if it differs, or a comment. Unless noted, calls follow the shape of the dose curve; as a rule, active = well fitted curve in the direction sought with a large enough effect; inconclusive = small, poorly fitted or top-dose-only effect, or another doubt; inactive = no such curve, though single readings can be large; an effect the other way counts as inactive or inconclusive. % is scaled to controls: 0 for no effect and ±100 for the full control effect.

SMILES	Giardia FBPA inh	HCV inhibitor	MARV entry inh	HCMV antiviral	LASV entry inh	FMDV antiviral
N=c1ccn(Cc2ccc(Cl)cc2)cc1	3%	1.1µM*	?	-93*	?	?
CC1=NNC(=O)/C1=C\c1cn(-c2ccccc2)nc1-c1cccs1	-12%	?	-41%	-100*	?	10µM*
Cc1ccc(CN(c2ccc(C(=O)N3CCc4ccccc4C3)cc2)S(C)(=O)=O)cc1	-4%	10µM*	0%	-34	?	?
O=c1c(-c2cc(F)cc(F)c2)nc2cnc(Oc3ccccc3)nc2n1C1CC1	0%	/	/	/	/	-9%
CCc1ccccc1NC(=O)c1ccc2c(c1)nnn2C1CCCC1	/	/	/	-22	1%[46.1 µM]	-8%
CC(C)c1ccc2c(c1)C(N1CCNCC1)Cc1ccc(F)cc1S2 (centres undefined)	/	?	?	-98*	?	-5%
COCC(C)n1c(C)cc(C(=O)COC(=O)c2c(NC(C)=O)sc(C)c2C)c1C (centres undefined)	0%	?	2.6µM*	-5	?	?
CCOc1ccc(NS(=O)(=O)c2ccc3[nH]cc(C(=O)N(C)C4CCCCC4)c(=O)c3c2)cc1	/	/	/	7	-5%[46.1 µM]	1%
COC(=O)C/C=C1\c2ccc3c(c2[C@@H](OC)[C@@H]1C)OCO3	-5%	/	/	/	/	/
Cc1ccc(CSc2nc3ccccc3c(=O)n2C)cc1	4%	?	?	-65*	-15%	?
Cc1cccc(N2CCN(C(=O)CCCSc3nc4ccccc4[nH]3)CC2)c1C	1%	/	?	?	-22%[14.3 µM]	35µM*
O=c1[nH]c(=O)n([C@@H]2O[C@H](CO)[C@@H](O)[C@H]2O)cc1F	4%	/	/	/	/	/
O=C(N/N=C/c1ccc(-c2ccc([N+](=O)[O-])cc2)o1)[C@H]1C[C@@H]1c1ccccc1	-3%	?	-23%[46.1 µM]	0	?	15%
CC(=O)c1c(C)[nH]c(C(=O)OCC(=O)NCc2ccc(Cl)cc2)c1C	/	11µM*	/	-37	/	?
COc1cccc([C@@H]2Oc3ccc(Br)cc3C(=O)[C@@H]2OC(=O)N[C@H](C)C2CCCCC2)c1	/	/	-30%[14.2 µM]	/	/	/
COc1ccc(O[C@H]2C=C[C@@H](c3ccccc3)O[C@H]2COC(=O)CCC(C)=NO[C@H](C)c2cn([C@@H]3COC[C@@H]3O)nn2)cc1	/	/	-3%[14.2 µM]	/	26%[14.3 µM]	/
CO[C@H]1COC(=O)CCC[C@H](C)[C@@H](OC)COC(=O)C/C=C\[C@@H]1C	3%[12.9 µM]	/	/	/	/	/
CC(Cc1ccccc1)NC(=O)NC(C)Cc1ccccc1 (centres undefined)	1%	-10%	15%	112	?	29%
Cn1c(=O)c([N+](=O)[O-])c(-n2ccnc2)c2ccccc21	-12%	?	?	41	?	32µM*
CCc1c(C)nc2ncnn2c1NCCc1ccccc1	-3%	28µM*	?	-35	3%	?
Cc1cc(C)cc(Nc2cc(C(=O)NCCCN(C)C3CCCCC3)c3ccccc3n2)c1	/	/	?	-99*	-27%[46.1 µM]	?
